In the library only some 2.6% were active in any assay of this set; here they are far more common.
KKLEB cytotox = cytotoxicity in KKLEB CF airway cells, primary screen, cytotoxicity control for CF NF-kB inhibitor project, cell-based, uHTS, fluorescence assay plates | activity change (cytotoxicity), % at 5 µM | AID 602141, 2011 | hit rate 0.36% among 360,000 | KKLEB CF airway cells viability, ATPlite luminescence, overnight; active compounds read low; cells stimulated with P. aeruginosa culture filtrate;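 active = corrected activity change at or below -50% at 5 µM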
Peg3 promoter = Peg3 promoter-driven luciferase inhibitors, primary screen, cell-based, HeLa, luciferase luminescence | inhibition, % at 20 µM | HeLa PEG-Prom luciferase reporter, overnight | hit rate 1.7% among 360,000;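 active = inhibition of at least 50% at 20 µM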
HIF-2a block = HIF-2a reporter inhibitors, primary screen, luminescence, 786-0 RCC cells. 786-0 RCC cells HIF-2a reporter, luciferase luminescence, overnight. AID 624352, 2012. hit rate 0.72% among 360,000. inhibition, % at 18.8 µM;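 active = inhibition of the luminescence signal of 40% or more relative to plate controls, in a single-dose primary screen at 18.75 µM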
Shn3 inh set2 = reduction of Shn3 3'UTR firefly luciferase signal, primary screen, Schnurri-3 inhibitor project, cell-based, Clone20 osteoblasts, set 2; Clone20 osteoblast Shn3 3'UTR firefly luciferase, 24 h; hit rate 0.52% among 360,000; inhibition, % at 12.5 µM;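 active = mean inhibition of at least 75% with every replicate also reaching 75%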;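 also: 0% = median of neutral control wells and 100% = pilot-screen positive control compound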
CF NFkB block = inhibitors of PAF-induced NF-kB signaling, primary screen, cell-based, GFP fluorescence, uHTS; KKLEB NF-kB-GFP reporter, GFP fluorescence overnight; inhibition, % at 5 µM; hit rate 0.86% among 360,000; AID 588850, 2011;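 active = at least 50% inhibition at 5 µM, scaled per plate between neutral and stimulator controls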;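 also: PAF is a Pseudomonas aeruginosa culture filtrate used as stimulus; plate controls were PAF-stimulated DMSO wells for no effect and unstimulated DMSO wells for full effect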
Mdm2 MdmX conf = retested Mdm2-MdmX interaction blockers, confirmation, cell-based, luminescence, single concentration, set 2; shares compounds with HIF-2a block; SaOS-2 split-luciferase Mdm2/MdmX complementation; inhibition, % at 8 µM; hit rate 99% among 740; AID 504601, 2011;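 active = mean inhibition of the luminescence signal across two replicates at or above 26 percent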
Target sequence (O15151 whole entry, looked up): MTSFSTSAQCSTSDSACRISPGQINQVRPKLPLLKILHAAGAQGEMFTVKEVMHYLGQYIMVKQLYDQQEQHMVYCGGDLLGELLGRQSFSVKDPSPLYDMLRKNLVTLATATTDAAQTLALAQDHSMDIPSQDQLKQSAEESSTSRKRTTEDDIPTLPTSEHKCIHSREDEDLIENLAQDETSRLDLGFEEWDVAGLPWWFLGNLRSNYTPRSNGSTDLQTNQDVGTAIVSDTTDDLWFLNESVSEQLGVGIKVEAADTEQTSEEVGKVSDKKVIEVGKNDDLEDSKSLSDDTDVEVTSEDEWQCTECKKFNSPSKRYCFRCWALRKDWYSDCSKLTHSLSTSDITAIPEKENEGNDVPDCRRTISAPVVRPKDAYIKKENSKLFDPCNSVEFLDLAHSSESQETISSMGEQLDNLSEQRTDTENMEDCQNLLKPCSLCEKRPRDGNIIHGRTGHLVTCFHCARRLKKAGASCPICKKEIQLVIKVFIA
Target sequence (Q00987 whole entry, looked up): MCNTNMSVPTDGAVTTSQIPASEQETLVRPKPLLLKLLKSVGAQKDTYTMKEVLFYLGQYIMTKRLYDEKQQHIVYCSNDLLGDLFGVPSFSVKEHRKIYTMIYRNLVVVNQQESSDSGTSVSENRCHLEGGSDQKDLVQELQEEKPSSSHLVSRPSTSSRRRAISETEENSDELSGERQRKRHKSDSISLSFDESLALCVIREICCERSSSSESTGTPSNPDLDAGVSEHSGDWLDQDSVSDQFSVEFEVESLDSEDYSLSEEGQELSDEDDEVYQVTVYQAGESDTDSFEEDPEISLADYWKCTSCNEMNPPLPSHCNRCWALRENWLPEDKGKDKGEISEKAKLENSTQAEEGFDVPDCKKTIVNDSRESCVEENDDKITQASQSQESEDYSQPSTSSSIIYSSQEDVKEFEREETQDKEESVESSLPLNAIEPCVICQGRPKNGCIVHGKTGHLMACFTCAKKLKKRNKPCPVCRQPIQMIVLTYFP
HIF-2a conf = HIF-2a reporter inhibitor retest, confirmation, luminescence, 786-0 RCC cells; shares compounds with HIF-2a block; HIF-2a luciferase reporter luminescence, overnight; inhibition, % at 18.8 µM; hit rate 56% among 1,800; AID 651580, 2012;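 active = mean inhibition across four replicates of at least 40 percent at the single tested concentration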
HIF-1a cs = HIF-1a luciferase reporter signal reduction – MiaPaCa-2 cells, single concentration, counter-screen for HIF-2a inhibitor project, confirmation; shares compounds with HIF-2a block; hit rate 72% among 1,800; AID 651589, 2012; inhibition, % at 18.8 µM; MiaPaCa-2 HIF-1a luciferase reporter, desferoxamine, overnight;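 active = mean inhibition of the reporter signal across four replicates at the single tested dose of 50% or more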
Starred values were filed as active, the others as inactive; / = no result shown.

SMILES	KKLEB cytotox	Peg3 promoter	HIF-2a block	Shn3 inh set2	CF NFkB block	HIF-2a conf	HIF-1a cs	others
COC(=O)C12OCC34C(CC5C(C)=C(O)C(=O)CC5(C)C3C(O)C1O)OC(=O)C(OC(=O)/C=C(\C)C(C)C)C24 (stereo not given)	-52*	103*	75*	99*	96*	69*	106*
O=[N+]([O-])c1c2ccccc2cc2ccccc12	5	-36	-106	-9	-46	/	/
C=CCSc1nc2c(c(-c3ccsc3)c1C#N)CN(C)CC2	-3	17	14	16	-11	/	/
O=[N+]([O-])c1cccc(NP(=O)(Oc2ccccc2)Oc2ccccc2)c1	4	43	42*	16	-7	43*	47
Oc1ccc(-[n+]2c(-c3ccccc3)cc(-c3ccccc3)cc2-c2ccccc2)cc1	-15	86*	-22	22	40	/	/	Mdm2 MdmX conf=102*
COc1cc(/C=C/[N+](=O)[O-])ccc1O	1	18	70*	10	-33	52*	21
O=C(Nc1cccc(OC(=O)N2CCCCC2)c1)N1CCCCC1	0	11	14	9	20	/	/
CCN1C(=O)CC(c2cccnc2)=Nc2ccccc21	3	12	20	-3	-5	/	/
COc1cc2c(cc1O)C[C@H]1NCCc3cc4c(c-2c31)OCO4	17	44	50*	4	-315	35	104*
Nc1cc(Cl)c2nonc2c1[N+](=O)[O-]	-76*	107*	94*	95*	76*	97*	103*
C[C@@H]1O[C@@H](O[C@@H]2C=C3CC[C@@H]4C(CC[C@]5(C)[C@@H](c6ccc(=O)oc6)CC[C@]45O)[C@@]3(C)CC2)[C@H](O)[C@H](O)[C@H]1O (stereo not given in full)	-76*	107*	86*	3	89*	46*	105*
COc1cc(/C=C(/C)[N+](=O)[O-])ccc1OCc1ccccc1Cl	-66*	105*	94*	96*	85*	/	/	Mdm2 MdmX conf=103*
C[C@]12CCC3C(CC[C@H]4C[C@@H](O)CC[C@]34C)C1C[C@@H](N)[C@@H]2O (stereo not given in full)	10	-9	29	12	-19	/	/
CC(=NCCCN1CCOCC1)c1c(O)n(-c2ccccc2C)c(=O)[nH]c1=O	-4	1	19	-11	-7	/	/
COc1cc(C=C2C(=O)NC(=O)NC2=O)ccc1OCc1ccc([N+](=O)[O-])cc1	-2	-248	-203	-54	-24	/	/
CCCCC(CC)COCCCN=Cc1c(O)[nH]c(=S)[nH]c1=O (stereo not given)	8	15	25	16	26	/	/
COC(=O)C(Cc1ccc(N(CCCl)CCCl)cc1)N=Cc1ccccc1O (stereo not given)	-48	97*	72*	54	75*	-5	100*	Mdm2 MdmX conf=103*
CCOC(=O)[C@]12Cc3cc(C)ccc3[C@H]1N(C(C)C)C(=O)c1ccccc12	/	/	88*	/	/	93*	108*
Cc1nc2cc(-c3cccc(F)c3)nn2c(C)c1CCC(=O)N1CCC2(CC1)OCCO2	6	-51	75*	36	-6	82*	53*
CC(=O)C1CCC2(O)C3CCC4=CC(=O)CCC4(C)C3CCC12C (stereo not given)	4	-5	4	-2	13	/	/
C[C@H]1CCC/C=C/[C@@H]2C[C@H](O)C[C@H]2[C@H](O)/C=C/C(=O)O1	17	43	60*	97*	76*	43*	75*	Mdm2 MdmX conf=96*
CC12Cc3cn[nH]c3C=C1CCC1C2CCC2(C)C1CCC2(C)O (stereo not given)	-23	21	21	-25	33	/	/
CCCCCCCSc1cc(OC)c(CCNC)cc1OC	-22	112*	44*	94*	29	9	106*
CCCN1CCCC(C(=O)c2cc(C)c(OC)c(C)c2)C1 (stereo not given)	-6	7	16	-6	-9	/	/
O=P1(Oc2ccccc2)CC=C[C@H](COCc2ccccc2)O1 (stereo not given in full)	4	-1	9	2	0	/	/
NC(N)=N/N=C/c1cn(-c2ccccc2)nc1-c1cccs1	-24	106*	-34	0	10	/	/	Mdm2 MdmX conf=103*
C[C@]12CC[C@H](O)CC1=CCC1C2CC[C@]2(C)C(=O)[C@H](Br)CC12 (stereo not given in full)	-12	6	10	4	36	/	/
